From PubChem BioAssay (EPA / NIEHS)
Active and inactive are the calls of the source. How the source made its calls: active means hit-call score of the fitted dose curve at least 0.9, where 1 is the maximum; inactive means score below 0.9.

Experiment: ATG_PXRE_CIS: Attagene CIS-FACTORIAL HepG2 Assay for human Pregnane X Receptor Element (PXRE) (AID 2282957)
Settings: HepG2 Attagene CIS-FACTORIAL PXRE reporter, mRNA; actives raise or lower the signal
Description: ATG_CIS is a cell-based, multiplexed-readout assay that uses HepG2, a human liver cell line, with measurements taken at 24 hours after chemical dosing in a 24-well plate.ATG_PXRE_CIS is one of 52 assay component(s) measured or calculated from the ATG_CIS assay. It is designed to make measurements of mRNA induction, a form of inducible reporter, as detected with fluorescence intensity signals by Reverse transcription polymerase chain reaction (RT-PCR) and Capillary electrophoresis technology.Data from the assay component ATG_PXRE_CIS was analyzed into 1 assay endpoint. This assay endpoint, ATG_PXRE_CIS, was analyzed with bidirectional fitting relative to DMSO as the negative control and baseline of activity. Using a type of inducible reporter, measures of mRNA for gain or loss-of-signal activity can be used to understand the reporter gene at the transcription factor-level as they relate to the gene NR1I2. Furthermore, this assay endpoint can be referred to as a primary readout, because this assay has produced multiple assay endpoints where this one serves a reporter gene function. To generalize the intended target to other relatable targets, this assay endpoint is annotated to the nuclear receptor intended target family, where the subfamily is non-steroidal.
Human liver HepG2 cells are transiently transfected with multiple reporter transcription units (MRTUs) in 6-well plates using FuGene 6 reagent (Roche; 3 ml FuGene/1 mg DNA). The MRTU constructs are regulated by a cis-regulating element (promoter). […] A major difference between the CIS and TRANS system is that in CIS activities of endogenous TFs are measured, whereas the TRANS assay evaluates changes in activities of exogenous, chimeric NR-Gal4 proteins. […] At the end of 24 hour incubation, total RNA was isolated using TriZol reagent (Invitrogen). The isolated RNA is then reverse-transcribed using oligo(dT) primer and Mo-MLV reverse transcriptase (Invitrogen) with DNAse I (Ambion) treatment for 30 min. The one-tenth of the produced cDNA was amplified by PCR using Taq DNA polymerase (Invitrogen) and two reporter sequence-specific primers. The PCR products were fluorescently labeled by primer extension with 6-arboxyfluorescein (6-FAM) 5'-labeled reporter sequence-specific primer (2 min at 95 C, 20 s at 68 C and 10 min at 72 C) and these products were digested with 5U of HpaI (New England Biolabs) for 2h at 37 C. The fragments were purified using Qiaquick PCR columns (Qiagen), analyzed on an ABI 3130xL genetic analyzer (Applied Biosystems) with peak positions identified by using a set of X-rhodamine (ROX)-labeled MapMarker1000 molecular weight standards (BioVentures). The raw capillary electrophoresis data was processed using Attagraph software (Attagene).

SMILES | AC50 | outcome
FC1(F)C(F)(F)C(F)(F)C2(F)C(F)(C1(F)F)C(F)(F)C(F)(F)C1(F)C(F)(F)C(F)(F)C(F)(F)C(F)(F)C12F (stereo not given) | 37.5 µM (active) | 
CCCC[n+]1ccccc1 |  | inactive
CC1=CCC(O)(C(C)C)CC1 (stereo not given) | 39.1 µM (active) | 
NCCCN1CCOCC1 |  | inactive
CCCCCC(CO)CCC (stereo not given) |  | inactive
C=C(C)[C@@H]1CC[C@@H](C)C[C@@H]1O |  | inactive
C[C@H]1C[C@H]2[C@@H]3CCC4=CC(=O)C=C[C@]4(C)[C@@]3(F)[C@@H](O)C[C@]2(C)[C@@]1(O)C(=O)COP(=O)(O)O |  | inactive
COc1nc(C)nc(N)n1 |  | inactive
CCCCCCCCCCCCN |  | inactive
CC(C=O)Cc1ccc(C(C)C)cc1 (stereo not given) | 24 µM (active) | 
O=C(Cl)c1cccc(C(=O)Cl)c1 | 27.5 µM (active) | 
C=CC(=O)OCC(O)COc1ccccc1 (stereo not given) |  | inactive
CC(C)[C@@H]1CC[C@@H](C)CC1=O |  | inactive
CCCOCC(C)O (stereo not given) | 25.5 µM (active) | 
CC(=O)O[C@]1(C(C)=O)CC[C@H]2[C@@H]3C[C@H](C)C4=CC(=O)CC[C@]4(C)[C@H]3CC[C@@]21C | 2.76 µM (active) | 
O=[N+]([O-])c1ccc(Nc2ccc(Nc3ccccc3)c(S(=O)(=O)O)c2)c([N+](=O)[O-])c1 | 27 µM (active) | 
CCCCCCCCCCCCCCCCCC(=O)OCC(CC)CCCC (stereo not given) |  | inactive
O=C(COc1ccc(Cl)cc1)N1CCN(Cc2ccc3c(c2)OCO3)CC1 | 4.76 µM (active) | 
CC(=O)C=CC1=C(C)CCCC1(C)C | 0.716 µM (active) | 
O=C1NC(=O)c2ccccc21 | 38.5 µM (active) | 

SMILES | AC50 | outcome
Cc1ccc2ccccc2n1 | 58.9 µM (active) | 
CN1Cc2c(N)cccc2C(c2ccccc2)C1 (stereo not given) | 6.9 µM (active) | 
CC(CN1c2ccccc2Sc2ccccc21)N(C)C (stereo not given) | 5.52 µM (active) | 
Nc1ccc(S(N)(=O)=O)cc1 |  | inactive
CCCC(=O)C(C)=O | 16.2 µM (active) | 
O=C(O)c1snc(Cl)c1Cl | 26.8 µM (active) | 
O=C[C@H](O)[C@H](O)[C@H](O)CO |  | inactive
CC(=O)[C@H]1CC[C@H]2[C@@H]3CC=C4C[C@@H](O)CC[C@]4(C)[C@H]3CC[C@]12C | 3.37 µM (active) | 
CC(C#N)(CCC(=O)O)N=NC(C)(C#N)CCC(=O)O (stereo not given) | 26.2 µM (active) | 
CC(C)[C@H]1CC[C@@H](C)CC1=O | 61.9 µM (active) | 
C=CC(=O)OCCOCCOCC | 27 µM (active) | 
CCC(=O)OCc1ccccc1 |  | inactive
CC1(C)[C@H]2CC[C@]1(C)[C@H](O)C2 | 68.7 µM (active) | 
Cc1ccc2sc3cccc(C)c3c2c1 |  | inactive
COc1ccc(OC)c(OC)c1 |  | inactive
CCCCCCCCCCCCOCCO |  | inactive
CC(=O)OCc1ccc2c(c1)OCO2 | 26.9 µM (active) | 
CC(C)OP(=O)(CP(=O)(OC(C)C)OC(C)C)OC(C)C | 7.59 µM (active) | 
Nc1ccc(S(=O)(=O)O)c(N)c1 |  | inactive
CC(C)CCCCCCCOC(=O)c1ccc(C(=O)OCCCCCCCC(C)C)c(C(=O)OCCCCCCCC(C)C)c1 | 42.7 µM (active) | 
